SMILES strings stand for the structures. In all, about 63,000 compounds went through this assay and about 1,100 (1.7%) were called active. This is one part of a sample in which actives are shown more often than they occur. Entries with a potency or affinity are not part of this list. Values without a mark were called inactive. No stated cut-off is given here; in the data, active means cytotoxicity above about 50%; inactive means the rest.

A short description of the test: HPDE-C7 pancreatic duct cell viability loss – fluorescence, HTS (AID 430).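 Further: cells exposed to compound for 48 hours before viability readout; 0% = vehicle and 100% = reference cytotoxic drug.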 To be noted: HPDE-C7 pancreatic duct cells viability, at 10 µM, hits give high values.
In the case of `CCOc1ccccc1-c1nn2c(Cc3ccccc3)nnc2s1`, the cytotoxicity is -4.2%.

Regarding `Cc1ccc(NS(=O)(=O)c2ccc(OCC(=O)NCc3ccco3)cc2)cc1`, the cytotoxicity was 6.8%.

In the case of `COc1cc(-c2nc3cnccn3c2Nc2ccccc2)ccc1O`, the cytotoxicity was 22.1%.

As to `O=C(Nc1cccc2cccnc12)c1ccc(Br)o1`, the cytotoxicity is 5.6%.

Consider `Cc1cc(Nc2ccc3ccccc3c2)n2ncnc2n1`, for which the cytotoxicity was -0.5%.

Regarding `Cc1ccc(C2CC(=O)Nc3cc4c(cc32)OCCO4)s1` (stereo not drawn), the cytotoxicity is -4.6%.

For `Oc1c(CN2CCOCC2)cc(COCc2ccccc2)c2cccnc12`, the cytotoxicity is 60.7% (active).

For `COc1cccc(-c2noc(CCC(=O)Nc3cccnc3)n2)c1`, the cytotoxicity was 2%.

In the case of `COc1ccc(C(=O)C(c2ccccc2)N2CCOCC2)cc1` (stereo not drawn), the cytotoxicity is -4.6%.

For `COc1ccc(OC)c(NC(=O)c2cc(-c3cc(Cl)ccc3O)n[nH]2)c1`, the cytotoxicity was 12.2%.

Take `C=CCn1c(SCn2nnc3ccccc3c2=O)nnc1-c1ccc(F)cc1`: the cytotoxicity was -0.2%.

`CCOC(=O)c1[nH]c(C)c(C(=O)Nc2ccccc2C)c1C`: the cytotoxicity is 52.4% (active).

For `O=c1oc2ccccc2c2c1ncn2-c1ccccc1`, the cytotoxicity was -17.3%.

With `CCNc1c2c3c(cccc3n(C)c1=O)C(=O)c1ccccc1-2`, the cytotoxicity was 53.8% (active).

Take `COc1cccc(CNC(=O)C2CCN(S(=O)(=O)c3ccc4c(c3)CCC(=O)N4)CC2)c1`: the cytotoxicity was -2.9%.

In the case of `O=C(Nc1ccc(Oc2ccc(NC(=O)c3ccco3)c(NC(=O)c3ccco3)c2)cc1)c1ccco1`, the cytotoxicity is 25%.

Take `CCOc1ccc2nc(NC(=O)CN3CCC(n4nnc5cc(F)ccc54)CC3)sc2c1`: the cytotoxicity was 55.7% (active).

Consider `O=C(CSc1nc2ccccc2s1)NC(=O)NCc1ccco1`, for which the cytotoxicity is 82.9% (active).

Turning to `COC(=O)COc1ccc(S(=O)(=O)NCCC2=CCCCC2)cc1C`, the cytotoxicity was -2.4%.

Turning to `COc1ccc2nc(NCc3ccccc3)[nH]c2c1`, the cytotoxicity is 39.1%.

Turning to `Cn1c(N2CCC(C(N)=O)CC2)nc2c1c(=O)n(Cc1ccc(Br)cc1)c(=O)n2C`, the cytotoxicity is 28.6%.

Take `CCCN(CCC)S(=O)(=O)c1ccc(C(=O)Nc2nnc(CSC)o2)cc1`: the cytotoxicity is 12.6%.

`CCOC(=O)c1c(C)[nH]c(C(=O)OC/C(O)=C(\C#N)c2nc3ccccc3[nH]2)c1C`: the cytotoxicity was 89.8% (active).

For the molecule `c1ccc2nc3c(nc2c1)sc1nc2ccccc2n13`, the cytotoxicity was -6.8%.

Take `CCOC(=O)C(C)Oc1cccc2c(=O)n(CC(=O)Nc3ccc4c(c3)OCCO4)ccc12` (stereo not drawn): the cytotoxicity is 9.2%.

Turning to `CCOC(=O)C(C#N)c1ccccn1` (stereo not drawn), the cytotoxicity was -13.9%.

As to `CCCC(=O)Nc1nnc(-c2ccc(Cl)s2)o1`, the cytotoxicity was 1.2%.

In the case of `O=C(Nc1ccc(Cl)cn1)c1cccnc1`, the cytotoxicity was 13%.

These data come from PubChem BioAssay AID430 (Sanford-Burnham Center for Chemical Genomics, 2006).
